Results taken from ChEMBL document CHEMBL3988442, “University of Dundee, Small-Polar-MMV Screening Library” (2021).
For some of these results: Measured potencies and affinities stand elsewhere.

How the values were obtained:
Design in all cases: scale not given: direction of the effect not stated beside the values
[1] = biological target: Protein translocase subunit SecA (Escherichia coli (strain K12)) (UniProt P10408); assay: Assay to Identify E. coli SecA ATPase Inhibitors; type: functional; conditions: 30 µM
Protein translocase subunit SecA (Escherichia coli (strain K12)), sequence (P10408 whole entry): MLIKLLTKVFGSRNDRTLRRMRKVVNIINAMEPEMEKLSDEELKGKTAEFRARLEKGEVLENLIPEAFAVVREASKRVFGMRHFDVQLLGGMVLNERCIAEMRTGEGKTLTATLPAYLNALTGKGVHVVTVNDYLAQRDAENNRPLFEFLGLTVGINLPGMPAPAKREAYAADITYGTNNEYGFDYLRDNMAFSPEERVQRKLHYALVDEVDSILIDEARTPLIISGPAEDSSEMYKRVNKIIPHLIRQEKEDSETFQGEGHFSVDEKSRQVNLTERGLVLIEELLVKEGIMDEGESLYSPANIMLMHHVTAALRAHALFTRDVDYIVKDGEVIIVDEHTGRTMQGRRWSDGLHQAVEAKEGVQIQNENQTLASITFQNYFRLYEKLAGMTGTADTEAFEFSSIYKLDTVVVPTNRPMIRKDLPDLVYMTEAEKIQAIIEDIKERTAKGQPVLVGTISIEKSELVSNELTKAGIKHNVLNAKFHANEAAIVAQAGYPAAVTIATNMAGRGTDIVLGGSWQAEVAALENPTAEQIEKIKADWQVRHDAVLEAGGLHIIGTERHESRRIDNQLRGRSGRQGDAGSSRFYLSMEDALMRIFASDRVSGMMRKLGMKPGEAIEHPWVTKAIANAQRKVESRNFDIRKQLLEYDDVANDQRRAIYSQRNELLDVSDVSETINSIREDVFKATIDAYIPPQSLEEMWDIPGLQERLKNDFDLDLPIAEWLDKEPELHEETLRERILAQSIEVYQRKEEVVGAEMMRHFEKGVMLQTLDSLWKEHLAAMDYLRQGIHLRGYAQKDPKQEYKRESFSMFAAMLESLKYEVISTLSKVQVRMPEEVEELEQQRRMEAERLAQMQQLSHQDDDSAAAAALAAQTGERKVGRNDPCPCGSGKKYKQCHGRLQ

[2] = biological target: T1, Ubiquitin-activating enzyme e1, putative (Leishmania donovani (strain BPK282A1)) (UniProt E9BSI1); assay: Leishmania donovani Ubiquitin Activating Enzyme (LdE1); type: functional; conditions: 30 µM
T1 sequence (whole entry): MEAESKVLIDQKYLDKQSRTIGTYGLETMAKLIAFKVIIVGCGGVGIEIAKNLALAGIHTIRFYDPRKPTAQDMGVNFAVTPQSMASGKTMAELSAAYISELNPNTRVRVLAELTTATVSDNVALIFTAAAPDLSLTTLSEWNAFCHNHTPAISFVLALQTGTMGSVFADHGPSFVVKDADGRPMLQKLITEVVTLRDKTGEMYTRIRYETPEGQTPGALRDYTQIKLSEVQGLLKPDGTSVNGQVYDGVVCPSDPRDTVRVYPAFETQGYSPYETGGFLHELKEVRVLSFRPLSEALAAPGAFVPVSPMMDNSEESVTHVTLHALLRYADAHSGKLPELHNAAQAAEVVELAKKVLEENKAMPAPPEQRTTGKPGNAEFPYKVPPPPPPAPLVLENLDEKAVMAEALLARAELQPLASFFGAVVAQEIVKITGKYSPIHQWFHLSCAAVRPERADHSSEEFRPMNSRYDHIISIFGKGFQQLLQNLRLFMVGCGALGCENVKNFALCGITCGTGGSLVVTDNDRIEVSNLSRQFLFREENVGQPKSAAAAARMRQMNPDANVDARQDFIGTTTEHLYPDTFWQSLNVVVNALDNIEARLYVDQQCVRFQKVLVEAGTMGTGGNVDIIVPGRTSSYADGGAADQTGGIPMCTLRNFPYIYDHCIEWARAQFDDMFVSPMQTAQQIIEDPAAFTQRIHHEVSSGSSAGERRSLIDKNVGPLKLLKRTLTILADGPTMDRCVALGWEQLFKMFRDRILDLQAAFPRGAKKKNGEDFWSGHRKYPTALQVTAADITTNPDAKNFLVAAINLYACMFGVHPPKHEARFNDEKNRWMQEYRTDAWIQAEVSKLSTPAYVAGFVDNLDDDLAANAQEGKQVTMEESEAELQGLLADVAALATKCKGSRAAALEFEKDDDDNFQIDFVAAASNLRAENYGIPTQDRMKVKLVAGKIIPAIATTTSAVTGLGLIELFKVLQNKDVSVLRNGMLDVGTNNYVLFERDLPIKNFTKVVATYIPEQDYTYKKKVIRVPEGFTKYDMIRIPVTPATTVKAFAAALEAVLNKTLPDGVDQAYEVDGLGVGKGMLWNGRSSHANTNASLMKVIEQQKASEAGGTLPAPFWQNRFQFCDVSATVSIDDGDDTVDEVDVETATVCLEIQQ

[3] = biological target: AMP-activated protein kinase, AMPK (Homo sapiens) (UniProt P54646+O43741+P54619+Q9UGJ0+Q9Y478+Q13131+Q9UGI9); assay: AMP-dependent Kinase enzyme assay. An in vitro enzyme assay that detects ADP turnover that is directly proportional to AMPK activity. This uses naive AMPK that is activated during the assay with MK-8722; type: functional; conditions: 30 µM
[4] = biological target: Sialic acid-binding Ig-like lectin 9 (Homo sapiens) (UniProt Q9Y336); assay: Hs-Siglec9 ALPHAscreen SOP 20170721; conditions: 10 µM
Sialic acid-binding Ig-like lectin 9 (Homo sapiens), sequence (Q9Y336 whole entry): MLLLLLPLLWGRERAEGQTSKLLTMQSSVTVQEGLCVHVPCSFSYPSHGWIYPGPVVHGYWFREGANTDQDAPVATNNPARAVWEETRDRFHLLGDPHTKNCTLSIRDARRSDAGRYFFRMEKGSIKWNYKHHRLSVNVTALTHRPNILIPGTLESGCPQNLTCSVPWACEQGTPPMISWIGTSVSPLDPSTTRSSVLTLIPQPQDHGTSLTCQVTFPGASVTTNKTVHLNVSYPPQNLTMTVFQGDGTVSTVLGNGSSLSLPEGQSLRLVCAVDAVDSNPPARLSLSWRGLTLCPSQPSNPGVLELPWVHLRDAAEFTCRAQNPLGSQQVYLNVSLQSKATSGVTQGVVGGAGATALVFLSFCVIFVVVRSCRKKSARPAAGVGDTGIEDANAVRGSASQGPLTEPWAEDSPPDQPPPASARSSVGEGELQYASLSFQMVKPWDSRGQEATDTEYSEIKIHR

Trypanosoma cruzi = assay: Trypanosoma cruzi phosphomannomutase and mannose-1-phosphate guanylyltransferase assay; type: functional; conditions: 10 µM
[5] = biological target: T2, Arginase-2, mitochondrial (Homo sapiens) (UniProt P78540); assay: in vitro enzyme assay to detect the production of urea directly proportional to the activity of Arginase II; type: functional; conditions: 33.3 µM; further: in the data most compounds retested in dose-response had high values
T2 sequence (whole entry): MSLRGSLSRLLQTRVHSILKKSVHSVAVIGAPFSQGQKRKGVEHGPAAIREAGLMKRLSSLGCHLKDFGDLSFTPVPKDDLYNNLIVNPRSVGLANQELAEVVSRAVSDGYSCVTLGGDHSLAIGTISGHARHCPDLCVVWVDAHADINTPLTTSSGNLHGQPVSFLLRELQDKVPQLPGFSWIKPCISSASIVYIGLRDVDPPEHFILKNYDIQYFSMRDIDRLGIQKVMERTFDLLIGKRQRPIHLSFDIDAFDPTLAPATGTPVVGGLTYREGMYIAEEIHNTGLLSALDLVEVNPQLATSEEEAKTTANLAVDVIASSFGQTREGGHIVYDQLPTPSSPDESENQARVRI

[6] = biological target: T3, Proteasome subunit beta (Trypanosoma cruzi) (UniProt O96673); assay: Trypanosoma cruzi proteasome chymotrypsin-like activity (TcProtChymo) assay.; further: in the data most compounds retested in dose-response had high values; type: functional; conditions: 9.37 µM
T3 sequence (whole entry): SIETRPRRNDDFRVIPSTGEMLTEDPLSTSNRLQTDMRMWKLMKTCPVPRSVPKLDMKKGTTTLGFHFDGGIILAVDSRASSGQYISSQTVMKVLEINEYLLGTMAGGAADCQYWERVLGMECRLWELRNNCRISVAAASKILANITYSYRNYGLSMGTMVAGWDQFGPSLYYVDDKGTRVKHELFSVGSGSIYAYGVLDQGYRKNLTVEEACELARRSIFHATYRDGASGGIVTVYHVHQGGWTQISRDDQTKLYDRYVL

Homo sapiens = species: Homo sapiens; assay: To identify inhibition of the IFN signalling (Jak-Stat) pathway via expression of an eGFP reporter gene under the control of an IFN-stimulated response element (ISRE) containing MxA promoter.; type: functional; conditions: 30 µM
[7] = biological target: T4, Tyrosyl-tRNA synthetase, putative (Trypanosoma cruzi (strain CL Brener)) (UniProt Q4DSP6); assay: Trypanosoma cruzi tyrosyl tRNA synthetase (TcYRS) _High Tyrosine SOP; type: functional; conditions: 30 µM; further: in the data most compounds retested in dose-response had high values
T4 sequence (whole entry): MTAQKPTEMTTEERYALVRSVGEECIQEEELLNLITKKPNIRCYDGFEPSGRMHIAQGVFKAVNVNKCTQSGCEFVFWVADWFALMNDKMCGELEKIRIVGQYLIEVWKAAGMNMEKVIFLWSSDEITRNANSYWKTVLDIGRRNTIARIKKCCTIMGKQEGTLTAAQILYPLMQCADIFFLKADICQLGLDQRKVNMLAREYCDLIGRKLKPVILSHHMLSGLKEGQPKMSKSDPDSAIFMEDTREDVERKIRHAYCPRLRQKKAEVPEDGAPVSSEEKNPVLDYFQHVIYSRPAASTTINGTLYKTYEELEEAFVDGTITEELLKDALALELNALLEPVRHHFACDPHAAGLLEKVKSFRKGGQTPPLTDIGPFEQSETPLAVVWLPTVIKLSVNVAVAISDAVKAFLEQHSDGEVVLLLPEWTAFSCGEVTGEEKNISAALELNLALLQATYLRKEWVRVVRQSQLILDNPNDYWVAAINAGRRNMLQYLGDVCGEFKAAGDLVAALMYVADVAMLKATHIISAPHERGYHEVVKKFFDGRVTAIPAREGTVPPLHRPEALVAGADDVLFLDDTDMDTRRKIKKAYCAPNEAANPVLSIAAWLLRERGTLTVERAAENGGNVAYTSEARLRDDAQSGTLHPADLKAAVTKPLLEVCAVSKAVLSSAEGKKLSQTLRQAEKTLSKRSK

[8] = biological target: T4, Tyrosyl-tRNA synthetase, putative (Trypanosoma cruzi (strain CL Brener)); assay: Trypanosoma cruzi tyrosyl tRNA synthetase (TcYRS) SOP; type: functional; conditions: 30 µM
[9] = biological target: Chromo domain-containing protein 1 (Saccharomyces cerevisiae (strain ATCC 204508 / S288c) (Baker's yeast)) (UniProt P32657); assay: ScCHD-1 Enzyme Inhibition Assay; type: functional; conditions: 30 µM; further: in the data most compounds retested in dose-response had high values
Chromo domain-containing protein 1 (Saccharomyces cerevisiae (strain ATCC 204508 / S288c) (Baker's yeast)), sequence (P32657 whole entry, the tested form may be a part): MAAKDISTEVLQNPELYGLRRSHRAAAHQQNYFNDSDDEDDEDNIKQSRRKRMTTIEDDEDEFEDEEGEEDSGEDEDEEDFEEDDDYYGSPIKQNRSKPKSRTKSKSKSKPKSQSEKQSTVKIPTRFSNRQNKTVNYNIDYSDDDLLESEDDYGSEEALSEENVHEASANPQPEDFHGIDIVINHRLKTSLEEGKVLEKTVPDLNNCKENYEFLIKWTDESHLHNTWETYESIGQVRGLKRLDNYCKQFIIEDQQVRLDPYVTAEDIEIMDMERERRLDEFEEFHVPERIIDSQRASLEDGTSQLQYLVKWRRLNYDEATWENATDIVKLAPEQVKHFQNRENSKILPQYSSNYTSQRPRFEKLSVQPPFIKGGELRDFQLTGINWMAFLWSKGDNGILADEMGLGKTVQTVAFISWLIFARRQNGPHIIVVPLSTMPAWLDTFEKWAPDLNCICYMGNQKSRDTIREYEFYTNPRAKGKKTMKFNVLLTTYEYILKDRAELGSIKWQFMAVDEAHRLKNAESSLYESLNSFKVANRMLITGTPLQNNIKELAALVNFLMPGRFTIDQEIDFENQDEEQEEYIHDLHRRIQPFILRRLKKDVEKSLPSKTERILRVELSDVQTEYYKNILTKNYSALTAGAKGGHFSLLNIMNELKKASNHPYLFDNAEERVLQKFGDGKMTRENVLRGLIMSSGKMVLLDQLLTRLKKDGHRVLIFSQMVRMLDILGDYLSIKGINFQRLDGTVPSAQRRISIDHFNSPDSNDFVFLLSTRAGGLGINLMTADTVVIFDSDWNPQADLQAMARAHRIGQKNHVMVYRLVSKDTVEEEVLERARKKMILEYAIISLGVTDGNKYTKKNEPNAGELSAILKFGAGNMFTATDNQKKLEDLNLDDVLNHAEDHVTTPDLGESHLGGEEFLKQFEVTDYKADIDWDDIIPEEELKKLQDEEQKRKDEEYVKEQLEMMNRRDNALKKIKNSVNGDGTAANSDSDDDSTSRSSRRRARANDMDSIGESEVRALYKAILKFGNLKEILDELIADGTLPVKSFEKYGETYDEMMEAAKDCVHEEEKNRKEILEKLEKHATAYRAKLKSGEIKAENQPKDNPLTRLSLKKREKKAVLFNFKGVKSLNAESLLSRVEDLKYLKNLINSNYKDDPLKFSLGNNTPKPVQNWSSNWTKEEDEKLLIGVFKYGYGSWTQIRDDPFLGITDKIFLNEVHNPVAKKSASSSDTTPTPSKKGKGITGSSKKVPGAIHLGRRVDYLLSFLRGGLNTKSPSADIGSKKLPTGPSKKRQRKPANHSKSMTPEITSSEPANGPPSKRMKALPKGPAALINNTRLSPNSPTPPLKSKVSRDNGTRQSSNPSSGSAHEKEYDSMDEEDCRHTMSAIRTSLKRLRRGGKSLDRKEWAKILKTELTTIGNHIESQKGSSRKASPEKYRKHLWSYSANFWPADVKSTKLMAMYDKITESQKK

Row | SMILES | Percent Effect [1] | Percent Effect [2] | Percent Effect [3] | Percent Effect [4] | Percent Effect (Trypanosoma cruzi) | Percent Effect [5] | Percent Effect [6] | Percent Effect (Homo sapiens) | Percent Effect [7] | Percent Effect [8] | Percent Effect [9]
1 | N#Cc1ccc(CNC(=O)NC2CCN(CC(F)F)CC2)cc1 | -5.31% | 2.7% | 0.0143% | 20.2% | 10.8% | -2.23% | 12.3% | 8.62% | 4.3% | 16.1% | -4.65%
2 | CCN1CCN(c2ncc(-c3cc(C)no3)c(-c3ccoc3C)n2)CC1 | -4.09% | 12.2% | 5% | 3.93% | 1.98% | -3.48% | 6.4% | -1.91% | 2.15% | 6.49% | -24.9%
3 | CN1CCCc2cc(NC(=O)N3CCOC(C(N)=O)C3)ccc21 (configuration not stated) | 4.12% | 21.9% | 34.2% | 5.33% | 5.75% | -1.2% | 10.5% | 14.3% | 8.33% | 21% | -3.37%
4 | Cc1nc(CN2CCc3nn(C(C)C)c(=O)cc3C2)oc1C | -3.86% | -2.63% | -91.7% | 5.18% | -3.83% | 6.83% | 10.4% | -4.72% | -3.45% | -8.64% | 2.02%
5 | COc1ccnc(N2CCN(C(=O)CN3CCCC3=O)CC2)n1 | -4.51% | 18.4% | -5.08% | -0.685% | 2.52% | 2.88% | 7.02% | 2.97% | 8.37% | 25.9% | -11.5%
6 | COc1ccc(C(=O)NS(=O)(=O)c2ccc(C#N)cc2C(F)(F)F)cc1 | -1.41% | -10.8% | 20.6% | 0.998% | 0.472% | 6.41% | -3.06% | 11.2% | -2.46% | -1.24% | -2.1%
7 | CCN1CCn2c(C)cnc2C12CCN(C(=O)c1ccc(Cl)cc1)CC2 | -4.5% | 10.7% | 9.36% | -7.09% | -6.95% | -59% | 11.1% | 4.01% | 2.08% | 10% | -6.26%
8 | Cn1cccc1C(=O)N1CCC2(CC1)CN(c1ccccn1)CCO2 | -5.31% | 5.2% | -0.668% | 10.6% | 9.54% | -55.2% | 5.49% | 6.16% | -2.15% | -1.24% | -2.89%
9 | Cc1ccc(N2CC[C@H](OCC3CC3)[C@@H]2Cc2cnn(C)c2)nn1 | -4.88% | 5.41% | -7.52% | -0.711% | -0.195% | 0.833% | 15.1% | 8.56% | 7.92% | 8.54% | 0.632%
10 | Cc1cnn(CC2CCCCN2Cc2nc(-c3ccoc3)no2)c1 (configuration not stated) | -1.89% | 16.2% | -6.06% | 4.87% | 5.19% | -5.61% | 7.75% | 21.5% | 8.37% | 23.5% | -6.74%
11 | CC(OCC1CC1)C(=O)N1CCCN(Cc2nccn2C)CC1 (configuration not stated) | 0.276% | 13.9% | -2.47% | -3.62% | -5.64% | 1.07% | 19.4% | 10.6% | 3.12% | 7.59% | -24.1%
12 | Cc1nc(CN2CCCC(NCCOCC(F)(F)F)C2)no1 (configuration not stated) | -6.82% | 7.59% | -4.02% | 0.79% | 4.44% | -1.52% | 4.18% | -2.76% | 4.43% | 8.86% | -5.18%
13 | O=C(O)C1(Cc2cccc(-c3ccc(F)c(F)c3)c2)CCOCC1 | -3.39% | 1.35% | 13.4% | 4.42% | -1.78% | 1.16% | 5.93% | 28.6% | -15.1% | -11.7% | -15%
14 | CCCc1nc(NCCCO)c2c(n1)c(C)nn2CC | -3.3% | 6.67% | 9.08% | 11.8% | -1.38% | -9.33% | 14.2% | 12.4% | 8.47% | 12.8% | -10.1%
15 | O=C(CSc1ccccc1Cl)NS(=O)(=O)c1ccc2c(c1)OCCO2 | -4.83% | -21.1% | 27.8% | 4.23% | 1.69% | -1.15% | 9.69% | 4.4% | -15.2% | -12.2% | -10.3%
16 | Cn1cc(C2CCCN2CCCc2nc(-c3cccs3)no2)cn1 (configuration not stated) | -0.777% | -32.4% | -4.52% | -1.6% | -3.87% | -6.41% | 7.03% | 18.4% | 4.43% | -6.17% | 0.396%
17 | COc1cccc(S(=O)(=O)NC(=O)COC2CCCC2)c1 | -1.91% | 20.8% | 2.89% | 10.4% | 2.06% | 2.85% | 10.6% | 3.15% | 8.74% | 24.4% | -6.86%
